# This is one part of a sample in which the strongest signals are shown more often than they occur.
# B1: CD23 (Homo sapiens) (protein)
# chain: MELQVSSGFVCNTCPEKWINFQRKCYYFGKGTKQWVHARYACDDMEGQLVSIHSPEEQDFLTKHASHTGSWIGLRNLDLKGEFIWVDGSHVDYSNWAPGEPTSRSQGEDCVMMRGSGRWNDAFCDRKLGAWVCDRLATCTPPASEGSAESMGPDSRPDPDGRLPTPSAPLHS
# Columns and labels:
# Assay in all cases: glycan array binding signal (z-score within array); higher = stronger binding
# Details in all cases: glycan notation: IUPAC condensed, linker removed
# [1] = biological target: Fuc(a1-2)Gal(b1-4)GlcNAc6S
# Outline: (§1)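 The binding signal is a Z-score computed within each array and averaged over linkers. Arrays of the same protein sequence at different concentrations or buffers were also averaged together. Data originate from 3228 arrays in the Consortium for Functional Glycomics database, kept only where the protein sequence was available.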
# [2] = biological target: Fuc(a1-2)Gal(b1-4)[Fuc(a1-3)]GlcNAc
# Outline: as §1
# Fuc(a1-2)[Gal(a1-3)]Gal = biological target: Fuc(a1-2)[Gal(a1-3)]Gal
# Outline: as §1
# [3] = biological target: Fuc(a1-2)[Gal(a1-3)]Gal(b1-3)GlcNAc
# Outline: as §1
# [4] = biological target: Fuc(a1-2)[Gal(a1-3)]Gal(b1-4)[Fuc(a1-3)]GlcNAc
# Outline: as §1
# [5] = biological target: Fuc(a1-2)[GalNAc(a1-3)]Gal(b1-4)[Fuc(a1-3)]GlcNAc
# Outline: as §1
# [6] = biological target: Fuc(a1-3)[Gal3S(b1-4)]Glc6S
# Outline: as §1
# [7] = biological target: Fuc(a1-3)[Gal3S(b1-4)]GlcNAc6S
# Outline: as §1
# Gal(a1-6)Glc = biological target: Gal(a1-6)Glc
# Outline: as §1
# [8] = biological target: Gal(b1-4)GlcNAc(b1-2)Man(a1-3)[Gal(b1-4)GlcNAc(b1-2)Man(a1-6)]Man(b1-4)GlcNAc(b1-4)GlcNAc
# Outline: as §1
# GalNAc(b1-4)GlcNAc = biological target: GalNAc(b1-4)GlcNAc
# Outline: as §1
# [9] = biological target: GlcNAc(b1-2)Man(a1-3)[GlcNAc(b1-2)Man(a1-6)]Man(b1-4)GlcNAc(b1-4)GlcNAc
# Outline: as §1
# [10] = biological target: GlcNAc(b1-3)Gal(b1-3)GalNAc
# Outline: as §1
# GlcNAc(b1-3)Gal(b1-4)Glc = biological target: GlcNAc(b1-3)Gal(b1-4)Glc
# Outline: as §1
# [11] = biological target: Neu5Ac(a2-3)Gal(b1-3)GlcNAc(b1-3)Gal(b1-3)GlcNAc
# Outline: as §1
# [12] = biological target: Neu5Ac(a2-3)Gal(b1-4)[Fuc(a1-3)]GlcNAc(b1-3)Gal
# Outline: as §1
# [13] = biological target: Neu5Ac(a2-3)Gal(b1-4)[Fuc(a1-3)]GlcNAc(b1-3)Gal(b1-4)GlcNAc
# Outline: as §1
# Neu5Ac(b2-6)GalNAc = biological target: Neu5Ac(b2-6)GalNAc
# Outline: as §1
# [14] = biological target: Neu5Ac9Ac(a2-6)Gal(b1-4)GlcNAc
# Outline: as §1
# [15] = biological target: Neu5Gc(a2-6)Gal(b1-4)GlcNAc
# Outline: as §1
binder,measurement,setting,value
B1,glycan array binding signal (z-score),[1],-0.186
same,glycan array binding signal (z-score),[2],0.228
same,glycan array binding signal (z-score),Fuc(a1-2)[Gal(a1-3)]Gal,-0.374
same,glycan array binding signal (z-score),[3],-0.086
same,glycan array binding signal (z-score),[4],0.988
same,glycan array binding signal (z-score),[5],0.752
same,glycan array binding signal (z-score),[6],2.25
same,glycan array binding signal (z-score),[7],0.491
same,glycan array binding signal (z-score),Gal(a1-6)Glc,0.204
same,glycan array binding signal (z-score),[8],-0.225
same,glycan array binding signal (z-score),GalNAc(b1-4)GlcNAc,-0.48
same,glycan array binding signal (z-score),[9],-0.157
same,glycan array binding signal (z-score),[10],1.43
same,glycan array binding signal (z-score),GlcNAc(b1-3)Gal(b1-4)Glc,-0.494
same,glycan array binding signal (z-score),[11],-0.189
same,glycan array binding signal (z-score),[12],-0.435
same,glycan array binding signal (z-score),[13],1.15
same,glycan array binding signal (z-score),Neu5Ac(b2-6)GalNAc,-0.582
same,glycan array binding signal (z-score),[14],1.43
same,glycan array binding signal (z-score),[15],-0.645

# — the supplement of paper PMC8728848
